This is an account of results in paper PMC7862700, “An all-to-all approach to the identification of sequence-specific readers for epigenetic DNA modifications on cytosine”.

What all share (assay): DAPPL (digital affinity profiling via proximity ligation, sequencing); 10 mM Tris-HCl pH 7.5, 50 mM NaCl, 1 mM DTT, 4% glycerol, room temperature, 30 min; GST-TFs on glutathione beads, 16-mer random dsDNA library, 0.1% formaldehyde crosslink after washing; high values mean tight binding
What all share (settings): protein: recombinant; tags: N-terminal GST; dsDNA, one strand shown

One assay addresses T1, ERF (Homo sapiens, UniProt P50548 1-548).
T1 sequence: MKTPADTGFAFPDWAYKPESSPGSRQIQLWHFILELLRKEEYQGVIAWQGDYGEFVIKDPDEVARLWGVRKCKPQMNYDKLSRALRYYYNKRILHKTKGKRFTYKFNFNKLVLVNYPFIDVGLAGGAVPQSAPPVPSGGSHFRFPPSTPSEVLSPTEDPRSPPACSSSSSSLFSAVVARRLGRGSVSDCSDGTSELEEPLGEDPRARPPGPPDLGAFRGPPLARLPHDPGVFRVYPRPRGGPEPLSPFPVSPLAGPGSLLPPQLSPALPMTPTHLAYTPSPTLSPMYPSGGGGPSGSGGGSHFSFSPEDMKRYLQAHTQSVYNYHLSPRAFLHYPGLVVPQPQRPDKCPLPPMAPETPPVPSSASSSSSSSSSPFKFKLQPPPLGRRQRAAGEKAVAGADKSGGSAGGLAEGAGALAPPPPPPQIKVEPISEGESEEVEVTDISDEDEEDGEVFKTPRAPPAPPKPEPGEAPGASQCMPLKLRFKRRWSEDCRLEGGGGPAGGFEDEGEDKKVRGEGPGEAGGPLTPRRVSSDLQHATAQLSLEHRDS
An outline of the steps:
(§1)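 A tag-only sample was pooled with DNA-barcoded human transcription factors that had been expressed in yeast as GST fusions and captured on glutathione beads. The pools were incubated for 30 min at room temperature with 200 nmole of a random double-stranded 16-mer DNA library in Tris/NaCl/DTT/glycerol buffer, then washed, crosslinked with 0.1% formaldehyde, proximity-ligated (BsaI/T4 ligase, 1 h, 37 °C), PCR-amplified and sequenced on an Illumina NextSeq500. Binding signal is each hexamer's read frequency for a factor divided by its frequency for the tag-only sample.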

The target in another assay is T2, ETV3L (Homo sapiens, UniProt Q6ZN32 1-361).
T2 sequence: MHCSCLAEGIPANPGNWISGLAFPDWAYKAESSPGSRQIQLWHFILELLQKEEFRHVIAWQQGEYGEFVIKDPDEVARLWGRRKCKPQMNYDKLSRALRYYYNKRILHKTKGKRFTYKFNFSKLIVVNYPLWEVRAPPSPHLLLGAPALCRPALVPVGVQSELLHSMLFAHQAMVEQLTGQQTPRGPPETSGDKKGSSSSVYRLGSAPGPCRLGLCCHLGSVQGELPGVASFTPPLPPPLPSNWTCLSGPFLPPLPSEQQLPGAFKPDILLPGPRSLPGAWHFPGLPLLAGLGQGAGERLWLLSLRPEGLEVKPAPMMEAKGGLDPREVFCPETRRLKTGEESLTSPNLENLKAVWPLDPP
In a few lines: as §1

The target of a further assay is T3, ETS2 (Homo sapiens, UniProt P15036 1-469).
T3 sequence: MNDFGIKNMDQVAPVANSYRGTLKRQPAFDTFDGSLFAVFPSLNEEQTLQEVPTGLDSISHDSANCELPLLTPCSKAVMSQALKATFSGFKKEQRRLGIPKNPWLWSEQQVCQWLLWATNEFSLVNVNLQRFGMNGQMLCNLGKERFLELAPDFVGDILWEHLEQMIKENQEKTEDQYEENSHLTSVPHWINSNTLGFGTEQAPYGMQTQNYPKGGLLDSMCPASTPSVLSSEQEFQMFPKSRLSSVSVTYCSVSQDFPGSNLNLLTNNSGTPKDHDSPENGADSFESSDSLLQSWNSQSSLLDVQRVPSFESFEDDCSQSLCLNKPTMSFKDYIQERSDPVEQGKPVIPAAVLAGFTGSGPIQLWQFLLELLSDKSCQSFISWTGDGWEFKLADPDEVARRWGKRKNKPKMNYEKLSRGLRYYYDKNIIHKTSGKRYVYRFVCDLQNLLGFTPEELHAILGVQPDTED
In a few lines:
as §1

The target of a further assay is T4, SPDEF (Homo sapiens, UniProt O95238 1-335).
T4 sequence: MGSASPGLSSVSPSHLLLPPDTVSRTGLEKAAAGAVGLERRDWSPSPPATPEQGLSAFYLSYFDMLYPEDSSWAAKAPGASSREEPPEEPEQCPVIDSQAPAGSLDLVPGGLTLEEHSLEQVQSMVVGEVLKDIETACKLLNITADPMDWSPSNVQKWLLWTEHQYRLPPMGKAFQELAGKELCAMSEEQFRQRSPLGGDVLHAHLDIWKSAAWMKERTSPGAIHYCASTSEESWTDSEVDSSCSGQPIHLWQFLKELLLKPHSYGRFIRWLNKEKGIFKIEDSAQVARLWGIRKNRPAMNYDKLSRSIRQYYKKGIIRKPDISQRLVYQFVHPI
An outline of the steps:
as §1

Another assay addresses T5, ETV7 (Homo sapiens, UniProt Q9Y603 1-341).
T5 sequence: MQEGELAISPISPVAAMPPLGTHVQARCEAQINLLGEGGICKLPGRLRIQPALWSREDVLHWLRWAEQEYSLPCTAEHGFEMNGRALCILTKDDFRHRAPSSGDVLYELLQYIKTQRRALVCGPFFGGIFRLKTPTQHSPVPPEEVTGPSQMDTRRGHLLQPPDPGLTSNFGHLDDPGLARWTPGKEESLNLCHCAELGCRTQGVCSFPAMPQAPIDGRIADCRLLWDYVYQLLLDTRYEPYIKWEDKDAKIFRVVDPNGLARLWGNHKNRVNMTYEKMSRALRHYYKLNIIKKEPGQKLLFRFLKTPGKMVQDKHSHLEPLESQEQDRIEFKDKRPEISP
An outline of the steps: as §1

A further assay deals with T6, ELF5 (Homo sapiens, UniProt Q9UKW6-2 1-255).
T6 sequence: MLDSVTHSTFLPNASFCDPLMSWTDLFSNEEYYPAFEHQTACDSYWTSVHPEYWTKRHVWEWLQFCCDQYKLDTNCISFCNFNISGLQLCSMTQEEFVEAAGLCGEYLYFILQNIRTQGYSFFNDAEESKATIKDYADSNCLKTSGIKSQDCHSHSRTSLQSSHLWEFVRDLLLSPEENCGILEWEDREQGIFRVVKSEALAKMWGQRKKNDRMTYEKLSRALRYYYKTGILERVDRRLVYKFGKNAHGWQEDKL
An outline of the steps:
as §1

The target in the next assay is T7, ETV3 (Homo sapiens, UniProt P41162-2 1-143).
T7 sequence: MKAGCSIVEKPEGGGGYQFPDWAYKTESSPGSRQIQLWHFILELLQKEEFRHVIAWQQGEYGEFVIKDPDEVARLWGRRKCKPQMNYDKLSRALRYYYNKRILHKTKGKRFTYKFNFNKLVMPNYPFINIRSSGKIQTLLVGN
In a few lines:
as §1

Another assay has as its target ETV6 (Homo sapiens, UniProt P41212 1-452). An outline of the steps:
as §1

Sequence of ETV6 (P41212 whole entry): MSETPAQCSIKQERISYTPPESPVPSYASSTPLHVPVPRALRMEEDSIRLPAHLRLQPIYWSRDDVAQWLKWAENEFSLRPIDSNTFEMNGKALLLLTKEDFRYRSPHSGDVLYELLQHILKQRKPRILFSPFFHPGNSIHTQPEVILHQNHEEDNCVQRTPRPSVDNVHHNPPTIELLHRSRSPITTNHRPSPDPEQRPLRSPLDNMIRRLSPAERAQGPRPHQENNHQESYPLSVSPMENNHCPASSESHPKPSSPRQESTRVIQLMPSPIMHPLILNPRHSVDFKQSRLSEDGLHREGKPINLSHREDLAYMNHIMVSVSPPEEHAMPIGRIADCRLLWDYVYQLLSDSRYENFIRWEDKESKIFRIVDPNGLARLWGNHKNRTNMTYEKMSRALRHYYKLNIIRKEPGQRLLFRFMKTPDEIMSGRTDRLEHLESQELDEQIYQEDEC

With CTGCCC, the binding signal with ERF was 1.16 fold enrichment (6-mer frequency, TF over GST control); in the assay with ETV3L, 1.22 fold enrichment (6-mer frequency, TF over GST control); with ETS2, 1.21 fold enrichment (6-mer frequency, TF over GST control); with SPDEF it was 1.23 fold enrichment (6-mer frequency, TF over GST control); with ETV7 it was 1.15 fold enrichment (6-mer frequency, TF over GST control); in the assay with ELF5, 1.19 fold enrichment (6-mer frequency, TF over GST control). The binding signal with ETV3 is 1.37 fold enrichment (6-mer frequency, TF over GST control); in the assay with ETV6 it was 1.16 fold enrichment (6-mer frequency, TF over GST control).

Consider ATGTTG, for which the binding signal with ERF was 1.24 fold enrichment (6-mer frequency, TF over GST control); in the assay with ETV3L, 1.23 fold enrichment (6-mer frequency, TF over GST control); with ETS2 it was 1.22 fold enrichment (6-mer frequency, TF over GST control); with SPDEF it was 1.31 fold enrichment (6-mer frequency, TF over GST control); with ETV7, 1.43 fold enrichment (6-mer frequency, TF over GST control); with ELF5, 1.15 fold enrichment (6-mer frequency, TF over GST control). In addition, the binding signal with ETV3 was 1.33 fold enrichment (6-mer frequency, TF over GST control); in the assay with ETV6 it was 1.22 fold enrichment (6-mer frequency, TF over GST control).

As for CAAACT, the binding signal is 1.23 fold enrichment (6-mer frequency, TF over GST control) with ERF; 1.14 fold enrichment (6-mer frequency, TF over GST control) with ETV3L; 1.21 fold enrichment (6-mer frequency, TF over GST control) in the assay with ETS2; 1.16 fold enrichment (6-mer frequency, TF over GST control) with SPDEF; 1.15 fold enrichment (6-mer frequency, TF over GST control) in the assay with ETV7; 1.18 fold enrichment (6-mer frequency, TF over GST control) in the assay with ELF5. Moreover, the binding signal with ETV3 was 1.13 fold enrichment (6-mer frequency, TF over GST control); with ETV6, 1.21 fold enrichment (6-mer frequency, TF over GST control).

Take TGTATA: the binding signal is 1.24 fold enrichment (6-mer frequency, TF over GST control) with ERF; 1.11 fold enrichment (6-mer frequency, TF over GST control) in the assay with ETV3L; 1.1 fold enrichment (6-mer frequency, TF over GST control) with ETS2; 1.24 fold enrichment (6-mer frequency, TF over GST control) with SPDEF; 1.09 fold enrichment (6-mer frequency, TF over GST control) in the assay with ETV7; 1.11 fold enrichment (6-mer frequency, TF over GST control) with ELF5. Further, the binding signal is 1.04 fold enrichment (6-mer frequency, TF over GST control) with ETV3 and 1.04 fold enrichment (6-mer frequency, TF over GST control) with ETV6.

Turning to ACTTGG, the binding signal with ERF is 1.28 fold enrichment (6-mer frequency, TF over GST control); with ETV3L, 1.15 fold enrichment (6-mer frequency, TF over GST control); with ETS2, 1.16 fold enrichment (6-mer frequency, TF over GST control); with SPDEF, 1.21 fold enrichment (6-mer frequency, TF over GST control); in the assay with ETV7 it was 1.2 fold enrichment (6-mer frequency, TF over GST control); with ELF5, 1.16 fold enrichment (6-mer frequency, TF over GST control). Further, the binding signal is 1.2 fold enrichment (6-mer frequency, TF over GST control) with ETV3 and 1.16 fold enrichment (6-mer frequency, TF over GST control) with ETV6.

With GTTTTA, the binding signal is 1.2 fold enrichment (6-mer frequency, TF over GST control) with ERF; 1.02 fold enrichment (6-mer frequency, TF over GST control) in the assay with ETV3L; 1.1 fold enrichment (6-mer frequency, TF over GST control) in the assay with ETS2; 1.04 fold enrichment (6-mer frequency, TF over GST control) in the assay with SPDEF; 1.23 fold enrichment (6-mer frequency, TF over GST control) with ETV7; 1.09 fold enrichment (6-mer frequency, TF over GST control) in the assay with ELF5. Besides, the binding signal in the assay with ETV3 is 1.21 fold enrichment (6-mer frequency, TF over GST control); in the assay with ETV6 it was 1.13 fold enrichment (6-mer frequency, TF over GST control).

Take CGTCCT: the binding signal is 1.41 fold enrichment (6-mer frequency, TF over GST control) with ERF; 1.31 fold enrichment (6-mer frequency, TF over GST control) in the assay with ETV3L; 1.28 fold enrichment (6-mer frequency, TF over GST control) with ETS2; 1.56 fold enrichment (6-mer frequency, TF over GST control) with SPDEF; 1.45 fold enrichment (6-mer frequency, TF over GST control) with ETV7; 1.56 fold enrichment (6-mer frequency, TF over GST control) in the assay with ELF5. The binding signal with ETV3 is 1.53 fold enrichment (6-mer frequency, TF over GST control); with ETV6, 1.47 fold enrichment (6-mer frequency, TF over GST control).
